The results in this text go back to PubChem BioAssay AID2639 (National Center for Advancing Translational Sciences (NCATS), 2010).

The source made the active and inactive calls. Where a call stands in place of a potency, no number is given. Calls come from the whole dose curve.

This test is described as follows: Platelet Aggregation Secondary Assay for Inhibitors of Platelet Integrin alphallb-beta3. The note with it: platelet-rich plasma, ADP-induced aggregation, absorbance 563 nm. From the text:
NIH Molecular Libraries Probe Production Network [MLPCN] NIH Chemical Genomics Center [NCGC] MLPCN Grant: 1 R03 MH083257-01 Assay Provider: Barry Coller, Rockefeller University NCGC Assay Overview: The alphaIIbbeta3 receptor plays a vital role in hemostasis and thrombosis, where receptor deficiency causes the hemorrhagic disorder, Glanzmann thrombasthenia, and uncontrolled receptor activation causes thrombosis and blood vessel occlusion. Small molecule inhibitors of alphaIIbbeta3, tirofiban and eptifibatide, have undesirable side effects thought to arise from conformational changes in alphaIIbbeta3. These changes transiently activate the receptor to cause spontaneous platelet aggregation and thrombus formation. […] This secondary assay measures platelet aggregation (Blue et al., 2008). Platelets are induced to aggregate and aggregation is tracked by the change in absorbance over time. Inhibitors of alphaIIbbeta3 block platelet aggregation and decrease the rate of change in absorbance.
NCGC Assay Protocol Summary: Untreated 96-well polystyrene plates (Nunc, Rochester, NY) were blocked for at least 1 hour with HBMT (138 mM NaCl, 12 mM NaHCO3, 10 mM HEPES, 2.7 mM KCl, 0.4 mM NaH2PO4, 0.1% glucose, 0.35% BSA, pH 7.4). Compounds (33 uL in HBMT) and citrated platelet-rich plasma (67 uL) were added to the wells. After plates equilibrated at 37 C in the plate reader (SpectraMax; Molecular Devices, Sunnyvale, CA) for 10 minutes, aggregation was initiated by adding ADP (5 uM final concentration; Chrono-Log Corp, Havertown, PA). Absorbance (Abs) was measured at 563 nm every 10 seconds with 3 seconds of shaking between determinations for 8 minutes. Reference Blue R, Murcia M, Karan C, Jirouskova M, and Coller BS. Application of high-throughput screening to identify a novel alphaIIb-specific small- molecule inhibitor of alphaIIbbeta3-mediated platelet interaction with fibrinogen. Blood. 2008, 111(3):1248-56
With `CCc1nn2c(=O)c(F)c(N3CCNCC3)nc2s1`, the Potency is 8.3 µM (active). For the molecule `Cc1nn2c(=O)cc(N3CCNCC3)nc2s1`, the call was inactive. Take `CCc1nn2c(=O)cc(N3CCNCC3)nc2s1`: the Potency is 8.4 µM (active). Turning to `O=c1cc(N2CCNCC2)nc2sc(C3CC3)nn12`, the result was inactive. On to `CCc1nn2c(=O)c(C)c(N3CCNCC3)nc2s1`, for which the result was inactive. For `CCc1nn2c(=O)cc(N3CCN(C)CC3)nc2s1`, the outcome was inactive.
